Reference: PubChem BioAssay (NCATS)
Results filed as inconclusive are left out. Activity calls are given as the source filed them. Calls come from the whole dose curve; as a rule, active = well fitted inhibition curve with a large enough effect; inconclusive = small, poorly fitted or top-dose-only effect; inactive = flat fitted curve, though single readings scatter.

Key:
[1] = target: Luciferin 4-monooxygenase (Photinus pyralis) (UniProt P08659); assay: Biochemical firefly luciferase enzyme assay for NPC (AID 624030);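 note: purified P. pyralis luciferase at 10 nM with luciferin and ATP substrate; 0% = DMSO and -100% = full luciferase inhibition by PTC124 control; nearly all actives have a fitted effect of over 70% in size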
Summary of the method: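 Direct inhibition of firefly luciferase enzyme (10 nM final, 50 mM Tris Acetate) assessed by luminescence within 5 minutes. Percent activity scaled between DMSO and PTC124 positive control, with concentration-effect curves classified by fit quality and response.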

[2] = target: Glutathione peroxidase 1 (Homo sapiens) (UniProt P07203); assay: Primary qHTS Assay for Inhibitors of Recombinant Selenoprotein Glutathione Peroxidase 1 (GPX1) (AID 1845191); note: nearly all actives have a fitted effect of over 65% in size; for activity, negative = inhibition: % is set by controls: 0 for no effect and ±100 for the full control effect
Summary of the method: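 10 nM GPX1 + cpd, 30 min RT; start w/ 1 mM GSH, 0.5 mM cumene hydroperoxide, 0.5 mM NADPH, 100 nM GR, 0.01% BSA; buffer 50 mM Tris-HCl pH 7.5, 2 mM EDTA, 150 mM NaCl; Fl 340/450, 0 & 15 min.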

[3] = qHTS profiling for inhibitors of Plasmodium falciparum proliferation (AID 504749); note: potency is the fitted concentration of half-maximal effect;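 for activity, negative = inhibition: 0% = DMSO vehicle and full inhibition = artemisinin control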; for all read-outs here: nearly all actives have a fitted effect of over 60% in size; details: P. falciparum in erythrocytes, SYBR Green DNA, 72 h; for activity, negative = inhibition: at 28.7 µM (top of the series)
Summary of the method: (§1)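 Infected RBCs, 0.3% parasitemia/2.5% Hct final; cpd 72 h, 37 C, 5% CO2; lysis buffer with saponin/triton/SYBR Green I, o/n RT dark; FI 485/535; norm. to artemisinin (0.29 uM) and DMSO.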

[4] = tested on: AS120; assay: as above; details: P. falciparum in erythrocytes, SYBR Green DNA, 72 h; series mostly up to 28.7 µM
Summary of the method: as §1

[5] = tested on: ATS189; assay: as above; details: P. falciparum in erythrocytes, SYBR Green DNA, 72 h; series mostly up to 28.7 µM
Summary of the method: as §1

[6] = tested on: CP192; assay: as above; details: P. falciparum in erythrocytes, SYBR Green DNA, 72 h; series mostly up to 28.7 µM
Summary of the method: as §1

[7] = tested on: CP247; assay: as above; details: P. falciparum in erythrocytes, SYBR Green DNA, 72 h; series mostly up to 28.7 µM
Summary of the method: as §1

[8] = tested on: CP269; assay: as above; details: P. falciparum in erythrocytes, SYBR Green DNA, 72 h; series mostly up to 28.7 µM
Summary of the method: as §1

[9] = tested on: CP291; assay: as above; details: P. falciparum in erythrocytes, SYBR Green DNA, 72 h; series mostly up to 28.7 µM
Summary of the method: as §1

[10] = tested on: CP335; assay: as above; details: P. falciparum in erythrocytes, SYBR Green DNA, 72 h; series mostly up to 28.7 µM
Summary of the method: as §1

[11] = tested on: DIV17; assay: as above; details: P. falciparum in erythrocytes, SYBR Green DNA, 72 h; series mostly up to 28.7 µM
Summary of the method: as §1

[12] = tested on: GB4; assay: as above; details: P. falciparum in erythrocytes, SYBR Green DNA, 72 h; series mostly up to 28.7 µM
Summary of the method: as §1

[13] = tested on: HB3; assay: as above; details: P. falciparum in erythrocytes, SYBR Green DNA, 72 h; series mostly up to 28.7 µM
Summary of the method: as §1

[14] = tested on: CP194; assay: as above; details: P. falciparum in erythrocytes, SYBR Green DNA, 72 h; series mostly up to 28.7 µM
Summary of the method: as §1

[15] = tested on: CP262; assay: as above; details: P. falciparum in erythrocytes, SYBR Green DNA, 72 h; series mostly up to 28.7 µM
Summary of the method: as §1

[16] = tested on: CP297; assay: as above; details: P. falciparum in erythrocytes, SYBR Green DNA, 72 h; series mostly up to 28.7 µM
Summary of the method: as §1

[17] = tested on: CP315; assay: as above; details: P. falciparum in erythrocytes, SYBR Green DNA, 72 h; series mostly up to 28.7 µM
Summary of the method: as §1

[18] = tested on: CP329; assay: as above; details: P. falciparum in erythrocytes, SYBR Green DNA, 72 h; series mostly up to 28.7 µM
Summary of the method: as §1

[19] = target: Phospholipid hydroperoxide glutathione peroxidase GPX4 (Homo sapiens) (UniProt P36969); assay: Primary qHTS Assay for Inhibitors of Recombinant Selenoprotein Glutathione Peroxidase 4 (GPX4) (AID 1845192); note: nearly all actives have a fitted effect of over 65% in size; note: potency is the fitted concentration of half-maximal effect
Summary of the method: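 NADPH consumption, followed by fluorescence at 340/450 nm between 0 and 15 min, reports GPX4 activity via coupled glutathione reductase (100 nM). Enzyme 200 nM was pre-exposed to compound 30 min; 0.5 mM cumene hydroperoxide and 1 mM GSH served as substrates.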

Chain of Glutathione peroxidase 1 (Homo sapiens) (P07203 whole entry, looked up): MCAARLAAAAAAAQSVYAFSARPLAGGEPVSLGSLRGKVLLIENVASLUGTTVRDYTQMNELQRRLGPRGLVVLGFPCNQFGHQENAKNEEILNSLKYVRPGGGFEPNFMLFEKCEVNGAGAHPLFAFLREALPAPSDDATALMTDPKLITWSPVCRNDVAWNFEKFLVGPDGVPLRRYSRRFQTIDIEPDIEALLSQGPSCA
Chain of Luciferin 4-monooxygenase (Photinus pyralis) (P08659 whole entry, looked up): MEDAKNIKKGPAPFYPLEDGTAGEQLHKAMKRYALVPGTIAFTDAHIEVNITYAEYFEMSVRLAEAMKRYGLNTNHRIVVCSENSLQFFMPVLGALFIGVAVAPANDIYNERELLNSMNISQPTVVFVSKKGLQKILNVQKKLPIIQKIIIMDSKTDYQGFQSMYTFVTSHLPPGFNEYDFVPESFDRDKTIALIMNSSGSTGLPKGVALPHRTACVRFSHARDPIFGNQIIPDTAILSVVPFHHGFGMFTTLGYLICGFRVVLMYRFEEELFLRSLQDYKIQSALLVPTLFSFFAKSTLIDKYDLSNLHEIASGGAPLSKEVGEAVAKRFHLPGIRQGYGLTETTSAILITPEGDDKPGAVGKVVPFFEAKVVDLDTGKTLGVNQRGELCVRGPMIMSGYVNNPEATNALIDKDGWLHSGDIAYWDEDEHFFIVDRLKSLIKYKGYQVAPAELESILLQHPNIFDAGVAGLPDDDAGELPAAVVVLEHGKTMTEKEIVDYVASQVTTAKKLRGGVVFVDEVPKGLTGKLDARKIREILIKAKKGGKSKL
Chain of Phospholipid hydroperoxide glutathione peroxidase GPX4 (Homo sapiens) (P36969 whole entry, looked up): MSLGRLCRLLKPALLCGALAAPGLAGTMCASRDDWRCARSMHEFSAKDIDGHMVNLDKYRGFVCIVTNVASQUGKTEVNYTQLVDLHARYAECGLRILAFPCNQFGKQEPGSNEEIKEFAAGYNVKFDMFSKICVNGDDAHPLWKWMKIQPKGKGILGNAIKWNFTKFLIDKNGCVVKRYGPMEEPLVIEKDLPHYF

CO[C@@H]1[C@@H](OC2OC(C)C(OC3CC(C)(O)C(OC(=O)CC(C)C)C(C)O3)C(N(C)C)C2O)[C@@H](CC=O)C[C@@H](C)C(=O)/C=C\C2O[C@H]2C[C@@H](C)OC(=O)C[C@H]1OC(C)=O (stereo partly drawn)
active: Potency ([3]; parasite line A) 11.2 µM | Potency ([3]; parasite line B) 10 µM | Potency [4] 10 µM | Potency [5] 11.2 µM | Potency [7] 11.2 µM | Potency [8] 4.78 µM | Potency [9] 6.75 µM | Potency [10] 6.75 µM | Potency [11] 10.7 µM | Potency [12] 13.5 µM | Potency [13] 11.2 µM
inactive: Potency [1] | Potency [2] | Potency [6]

COc1cc([C@@H]2c3cc4c(cc3[C@@H](O[C@@H]3O[C@@H]5CO[C@@H](C)O[C@H]5[C@H](O)[C@H]3O)[C@H]3COC(=O)[C@H]23)OCO4)cc(OC)c1OP(=O)(O)O
inactive: Potency [1] | Potency [2]

COc1cc(/C=C/C(=O)N2CCC=CC2=O)cc(OC)c1OC
inactive: Potency [2]

Cc1cc(CC(C)CC(C)(C)C)n(O)c(=O)c1 (stereo not drawn)
inactive: Potency [1] | Potency [2]
active: Potency ([3]; parasite line A) 1.78 µM | Potency ([3]; parasite line B) 1 µM | Potency [4] 2.51 µM | Potency [5] 3.16 µM | Potency [6] 2.39 µM | Potency [14] 4.26 µM | Potency [7] 2.24 µM | Potency [15] 3.38 µM | Potency [8] 3.38 µM | Potency [9] 1.9 µM | Potency [16] 1.69 µM | Potency [17] 3.38 µM | Potency [18] 1.9 µM | Potency [10] 1.69 µM | Potency [11] 1.51 µM | Potency [12] 1.51 µM | Potency [13] 8.91 µM

Cc1cccc(O)c1
inactive: Potency [2] | Potency [19]

C=C[C@@H]1C[C@]1(NC(=O)[C@@H]1C[C@@H]2CN1C(=O)[C@H](C(C)(C)C)NC(=O)O[C@@H]1C[C@H]1CCCCCc1nc3ccc(OC)cc3nc1O2)C(=O)NS(=O)(=O)C1CC1
active: Potency [19] 5.62 µM

CCC(=O)O[C@@H](OP(=O)(CCCCc1ccccc1)CC(=O)N1C[C@H](C2CCCCC2)C[C@H]1C(=O)O)C(C)C (stereo partly drawn)
inactive: Potency [1] | activity, negative = inhibition [2] 2.57% [at 9.52 µM] | activity, negative = inhibition ([3]; parasite line A) -6.06% | activity, negative = inhibition ([3]; parasite line B) -3.37% | Potency [4] | Potency [5] | Potency [6] | Potency [14] | Potency [7] | Potency [15] | Potency [8] | Potency [9] | Potency [16] | Potency [17] | Potency [18] | Potency [10] | Potency [11] | Potency [12] | Potency [13]

CCCC1CC(C(=O)NC(C(C)Cl)C2OC(SC)C(OP(=O)(O)O)C(O)C2O)N(C)C1 (stereo not drawn)
inactive: Potency [19]

CC(C)CC(NC(=O)CNC(=O)C(Cc1ccc(O)cc1)NC(=O)C(CO)NC(=O)C(Cc1c[nH]c2ccccc12)NC(=O)C(Cc1cnc[nH]1)NC(=O)C1CCC(=O)N1)C(=O)NC(CCCN=C(N)N)C(=O)N1CCCC1C(=O)NCC(N)=O (stereo not drawn)
inactive: Potency [1] | Potency [2] | Potency [19]

CCC[C@@H]1C[C@@H](C(=O)N[C@@H](C2O[C@H](SC)[C@H](O)[C@@H](O)[C@H]2O)[C@H](C)Cl)N(C)C1 (stereo partly drawn)
inactive: Potency [19]

Nc1nc(Cl)nc2c1ncn2C1CC(O)C(CO)O1 (stereo not drawn)
inactive: Potency [1] | Potency [2] | Potency [19] | Potency [6] | Potency [14] | Potency [15] | Potency [8] | Potency [9] | Potency [16] | Potency [17] | Potency [18] | Potency [10] | Potency [11] | Potency [12]

CC(C)OC(=O)[C@H](C)N[P@@](=O)(OC[C@H]1O[C@@H](n2ccc(=O)[nH]c2=O)[C@](C)(F)[C@@H]1O)Oc1ccccc1
inactive: Potency [19]
